# Source: paper PMC5540273 (PLoS ONE, 2017)
# Key:
# Conditions in all cases: concentration: 1 μM, replicates: in singlicate; n = 1
# CSNK1G1 = test system: CSNK1G1
# CSNK1G2 = test system: CSNK1G2
# CSNK1G3 = test system: CSNK1G3
# CSNK2A1 = test system: CSNK2A1
# CSNK2A2 = test system: CSNK2A2
# CTK = test system: T1, CTK
# T1 construct: gene MATK
# DAPK1 = test system: DAPK1
# DAPK2 = test system: DAPK2
# DAPK3 = test system: DAPK3
# DCAMKL1 = test system: T2, DCAMKL1
# T2 construct: gene DCLK1
# 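Also: KINOMEscan kinase panel screen.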
SMILES,%Inh (CSNK1G1),%Inh (CSNK1G2),%Inh (CSNK1G3),%Inh (CSNK2A1),%Inh (CSNK2A2),%Inh (CTK),%Inh (DAPK1),%Inh (DAPK2),%Inh (DAPK3),%Inh (DCAMKL1)
Cc1ccc(NC(=O)c2cccc(N3CCCCC3)c2)cc1-c1ccc(C(=O)NCC2CC2)cc1 [GSK1917008],8%,0%,24%,29%,10%,17%,0%,0%,29%,16%
Nc1cccc(-c2ccc3c(N)n[nH]c3c2)c1 [GSK2193613],13%,0%,18%,27%,61%,0%,0%,6%,4%,13%
Cc1nn2c(=O)cc(N3CCO[C@H](C)C3)nc2n1Cc1cccc(Cl)c1Cl [GSK2373693],10%,0%,26%,50%,63%,0%,37%,54%,94.7%,0%
Cc1ccc(C)c(NC(=O)Nc2ccc(C)c(-c3ccc(C(=O)Nc4ccncc4)cc3)c2)c1 [GSK1398473],3%,15%,32%,15%,0%,0%,26%,0%,2%,13%
COc1ccc(C2=C(Nc3cccc(O)c3)C(=O)NC2=O)cc1 [SB-390766],4%,0%,19%,0%,19%,1%,0%,0%,52%,13%
Cc1ccc(O)cc1Nc1ccnc2cc(-c3ccc(CN4CCCCC4)o3)ccc12 [GW557777],6%,5%,7%,0%,0%,27%,16%,3%,1%,25%
CCOc1nccc(-c2c(-c3ccc(F)cc3)ncn2C2CCNCC2)n1 [SB-249175],0%,32%,0%,56%,65%,0%,0%,0%,0%,25%
Cc1ccc(NC(=O)c2ccnc(N3CCCCC3)c2)cc1-c1ccc(C(=O)NCC2CC2)cc1 [GW775610],0%,20%,0%,0%,0%,25%,100%,0%,12%,0%
Cl.Cl.NCC(NC(=O)c1cc(-c2cccnc2)c(-c2ccnc3[nH]ccc23)s1)c1ccccc1 (stereo not drawn) [GSK1323434],39%,63%,68%,32%,40%,0%,59%,21%,27%,21%
Nc1ncnc2scc(-c3ccc(NC(=O)Cc4cc(F)ccc4F)cc3)c12.O=C(O)C(F)(F)F [SB-731254-M],26%,36%,40%,13%,14%,67%,0%,100%,100%,27%
COc1ccc(C)c(Nc2ccnc(Nc3ccc(-c4cnc[nH]4)cc3)n2)c1.Cl [GW784041],15%,0%,8%,0%,5%,0%,7%,10%,6%,7%
CC(C)c1nc(-c2ccc(F)c(NS(=O)(=O)c3c(F)cccc3F)c2)c(-c2ccnc(Nc3ccc(N4CCOCC4)nc3)n2)s1 [GSK1804250],7%,4%,12%,10%,0%,30%,14%,5%,20%,12%
CCn1c(-c2nonc2N)nc2c(-c3ccccc3)ncc(OCCCN)c21.O=C(O)C(F)(F)F.O=C(O)C(F)(F)F [GSK260205],10%,0%,29%,22%,31%,0%,10%,2%,25%,0%
CN(c1ccc(F)c(NC(=O)c2cccc(OC(C)(C)C#N)c2Cl)c1)c1ccc2nc(NC(=O)C3CC3)sc2n1,0%,12%,0%,35%,10%,13%,4%,0%,4%,0%
CN(c1ccc(NC(=O)N2CCN(CCCN3CCOCC3)CC2)cc1)c1ccnc(Nc2ccc(CS(C)(=O)=O)cc2)n1.Cl [GW830899],19%,6%,5%,0%,0%,0%,4%,0%,0%,0%
COc1cc(Nc2nccc(N3CCC(NC(=O)Nc4ccc5c(c4)OCO5)C3)n2)cc(OC)c1OC (stereo not drawn) [GSK1379766],10%,0%,4%,4%,16%,0%,5%,0%,7%,7%
O=C(O)C(F)(F)F.O=c1[nH]ccc2nc(N[C@@H]3CCNC3)nc(Nc3ccc4c(c3)S(=O)(=O)CC4)c12 [GSK2181306],85%,87%,94.4%,99.2%,99.9%,16%,99.5%,97.8%,99.6%,95.7%

SMILES,%Inh (CSNK1G1),%Inh (CSNK1G2),%Inh (CSNK1G3),%Inh (CSNK2A1),%Inh (CSNK2A2),%Inh (CTK),%Inh (DAPK1),%Inh (DAPK2),%Inh (DAPK3),%Inh (DCAMKL1)
Nc1ncc(-c2ccc3nccc(-c4ccncc4)c3c2)cc1S(=O)(=O)N1CCCCC1 [GSK1693850],0%,18%,33%,2%,0%,0%,11%,26%,30%,15%
CSc1ccc(NC2=C(c3ccc(Cl)cc3)C(=O)NC2=O)cc1 [SB-317658],0%,15%,0%,0%,25%,19%,0%,0%,0%,0%
CC(C)c1nc(-c2cccc(NS(=O)(=O)c3c(F)cccc3F)c2)c(-c2ccnc(Nc3ccc(N4CCOCC4)nc3)n2)s1.Cl [GSK1723980],2%,0%,0%,2%,0%,37%,3%,0%,0%,11%
CS(=O)(=O)c1cccc(CNc2nc(Nc3ccc4c(c3)CCC(=O)N4)ncc2C(F)(F)F)c1,0%,4%,0%,17%,51%,0%,0%,0%,11%,36%
CN(C)CCNS(=O)(=O)c1ccc(-c2ccnc3[nH]ccc23)cc1 [GSK977620],0%,0%,5%,30%,11%,0%,76%,44%,88%,18%
Nc1ncc(-c2cn[nH]c2)c2scc(-c3ccc4c(c3)CCN4C(=O)Cc3ccccc3)c12 [GSK2593067],6%,24%,27%,11%,0%,12%,0%,0%,22%,0%
COc1cccc2c(-c3ccncc3)c(-c3ccc(F)cc3)nn12 [GW468513],10%,14%,31%,11%,12%,8%,0%,0%,21%,0%
CN1CCN(Cc2ccc(NC(=O)Nc3ccc(N(C)c4ccnc(Nc5ccc(CS(C)(=O)=O)cc5)n4)cc3)cc2)CC1.Cl [GW827654],0%,0%,0%,100%,22%,16%,8%,0%,0%,44%
Cl.O=C(Nc1ccc(Oc2ccc3[nH]c(NC(=O)c4ccco4)nc3c2)cc1)Nc1cc(C(F)(F)F)ccc1F [GW683134],0%,0%,7%,9%,0%,6%,3%,0%,20%,19%
Cc1ccc(Nc2ccnc(Nc3ccc(C)c(F)c3)n2)cc1O.Cl [GW582868],0%,0%,0%,0%,9%,0%,0%,0%,4%,11%
c1ccc(Oc2ccc(Nc3ccnc4cc(-c5ccc(CN6CCCCC6)o5)ccc34)cc2)nc1 [GW567143],0%,6%,3%,15%,12%,5%,0%,0%,0%,4%
Fc1cc(Cl)ccc1Nc1ccnc2cc(-c3ccc(CN4CCOCC4)o3)ccc12 [GW560109],7%,0%,7%,0%,86%,28%,0%,0%,10%,12%
CCNc1nccc(-c2c(-c3ccc(F)cc3)ncn2C2CCN(C)CC2)n1,7%,1%,0%,44%,17%,100%,24%,15%,10%,13%
CC(C)(C)c1ccc(C(=O)Nc2cn3cc(-n4ccnc4)ccc3n2)cc1,0%,12%,0%,0%,7%,24%,0%,16%,2%,29%
O=C(Nc1c(F)cccc1F)c1cc(C(=O)c2ccccc2F)c[nH]1 [GSK1326180],0%,0%,21%,0%,0%,0%,0%,4%,4%,0%
CN(c1ccc(NC(=O)Nc2cccc(Cl)c2)cc1)c1ccnc(N)n1.Cl [GW830707],12%,0%,0%,0%,0%,13%,0%,0%,0%,0%
